Results from PubChem BioAssay (NCATS).
Results filed as inconclusive are left out. Activity calls are given as the source filed them. Unless noted, calls follow the shape of the dose curve; as a rule, active = well fitted curve in the direction sought with a large enough effect; inconclusive = small, poorly fitted or top-dose-only effect, or another doubt; inactive = no such curve, though single readings can be large; an effect the other way counts as inactive or inconclusive.

Experiments:
C2A = experiment: qHTS profiling for inhibitors of Plasmodium falciparum proliferation (AID 504749); also: nearly all actives have a fitted effect of over 60% in size; also: potency is read from the fitted curve at half-maximal effect; details: P. falciparum in erythrocytes, SYBR Green DNA, 72 h; series mostly up to 28.7 µM
Method in brief: (§1)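 Each compound contacts P. falciparum-infected red blood cells for 72 h at 37 C; lysis buffer (Tris, EDTA, saponin, Triton X, SYBR Green I) is added and fluorescence measured next morning; values normalized to controls.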

CP191 = experiment: as above; details: P. falciparum in erythrocytes, SYBR Green DNA, 72 h; series mostly up to 28.7 µM
Method in brief: as §1

CP217 = experiment: as above; details: P. falciparum in erythrocytes, SYBR Green DNA, 72 h; series mostly up to 28.7 µM
Method in brief: as §1

CP260 = experiment: as above; details: P. falciparum in erythrocytes, SYBR Green DNA, 72 h; series mostly up to 28.7 µM
Method in brief: as §1

DFO2036 = experiment: as above; details: P. falciparum in erythrocytes, SYBR Green DNA, 72 h; series mostly up to 28.7 µM
Method in brief: as §1

GB4 = experiment: as above; details: P. falciparum in erythrocytes, SYBR Green DNA, 72 h; series mostly up to 28.7 µM
Method in brief: as §1

ICS = experiment: as above; details: P. falciparum in erythrocytes, SYBR Green DNA, 72 h; series mostly up to 28.7 µM
Method in brief: as §1

P93_24 = experiment: as above; details: P. falciparum in erythrocytes, SYBR Green DNA, 72 h; series mostly up to 28.7 µM
Method in brief: as §1

P94_40 = experiment: as above; details: P. falciparum in erythrocytes, SYBR Green DNA, 72 h; series mostly up to 28.7 µM
Method in brief: as §1

PC26 = experiment: as above; details: P. falciparum in erythrocytes, SYBR Green DNA, 72 h; series mostly up to 28.7 µM
Method in brief: as §1

TAB165 = experiment: as above; details: P. falciparum in erythrocytes, SYBR Green DNA, 72 h; series mostly up to 28.7 µM
Method in brief: as §1

[1] = biological target: Mitogen-activated protein kinase 10 (Mus musculus) (UniProt Q61831); experiment: JNK3 AlphaScreen Assay (AID 530; active = well fitted curve in either direction with a large enough effect, not every such curve was filed as active;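 also: kinase came from lysate of stimulated human HepG2 cells; signal reports phosphorylation of biotinylated GST-cJun 1-79 at Ser73 with 10 µM ATP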)
Method in brief: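 Activity was read by AlphaScreen after JNK3-containing HepG2 lysate (cytokine pre-activated) phosphorylated biotinylated GST-cJun with 10 uM ATP at room temperature. Phospho-Ser73 cJun antibody with Protein-A acceptor beads provided detection.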

[2] = biological target: DNA dC->dU-editing enzyme APOBEC-3G (Homo sapiens) (UniProt Q9HC16); experiment: qHTS for inhibitors of Vif-A3G interactions: Validation (AID 588379)
Sequence of DNA dC->dU-editing enzyme APOBEC-3G (Homo sapiens) (Q9HC16 whole entry, looked up): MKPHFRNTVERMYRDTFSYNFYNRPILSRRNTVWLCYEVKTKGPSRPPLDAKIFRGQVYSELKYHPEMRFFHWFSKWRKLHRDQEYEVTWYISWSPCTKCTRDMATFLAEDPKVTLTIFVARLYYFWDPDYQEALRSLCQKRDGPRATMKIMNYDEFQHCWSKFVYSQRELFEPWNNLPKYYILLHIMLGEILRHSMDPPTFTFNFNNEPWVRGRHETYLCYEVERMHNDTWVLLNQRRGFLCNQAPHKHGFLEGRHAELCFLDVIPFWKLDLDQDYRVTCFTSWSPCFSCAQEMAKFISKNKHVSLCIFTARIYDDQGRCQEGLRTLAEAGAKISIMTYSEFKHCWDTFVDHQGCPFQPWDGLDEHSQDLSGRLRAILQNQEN
Method in brief: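 Yellow fluorescence (Ex 488, Em 500-530) of Vif-coexpressing HeLa A3G-eYFP cells, scanned by Acumen cytometer, reports blocked A3G degradation. Cells plated at 700/well overnight at 37 deg C before compound addition, then a further overnight compound incubation at 37 deg C.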

[3] = Confirmation and Secondary Assay for Modulators of Hemoglobin Beta Chain Splicing at IVS2 654 locus (AID 910);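 also: HeLa cells stably carrying EGFP split by mutant beta-globin IVS2-654 intron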
Method in brief: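 HeLa cells stably expressing EGFP interrupted by β-globin IVS2-654 intron, seeded overnight in Opti-MEM/2% FCS, then treated 2 days at 37 °C. Restored splicing read as total peak GFP intensity per well by laser scanning cytometry (488 nm excitation, 500–520 nm emission); 500 nM antisense PNA as control.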

Measured: Potency

Cn1cc(C(=O)[C@@H]2CCc3[nH]cnc3C2)c2ccccc21
inactive: C2A | CP191 | CP217 | CP260 | DFO2036 | GB4 | ICS | P93_24 | P94_40 | PC26 | TAB165

Cc1cnc(NC(=O)C2C(=O)c3ccccc3S(=O)(=O)N2C)s1 (stereo not drawn)
inactive: C2A | CP191 | CP217 | CP260 | GB4 | ICS | P93_24 | P94_40 | PC26

CC(C)(C)NC[C@H](O)CSc1nc(-c2ccc(C(N)=O)s2)cs1
inactive: C2A | CP191 | CP217 | DFO2036 | GB4 | P93_24 | P94_40 | PC26 | TAB165

CCCSS/C(CCO)=C(/C)N(C=O)Cc1cnc(C)nc1N
inactive: C2A | CP191 | CP217 | CP260 | DFO2036 | P93_24 | P94_40 | PC26

C=C1/C(=C\C=C2/CCC[C@]3(C)[C@@H]([C@H](C)/C=C/[C@@H](O)C4CC4)CC[C@@H]23)C[C@@H](O)C[C@@H]1O
inactive: C2A | CP191 | CP217 | GB4 | PC26

C[C@]12CCC(=O)C=C1[C@@H]1C[C@H]1[C@H]1[C@@H]3[C@@H]4C[C@H]4[C@@]4(CCC(=O)O4)[C@@]3(C)CC[C@@H]12
inactive: C2A | CP191 | CP217 | CP260 | GB4 | P93_24 | P94_40 | PC26 | TAB165

C#C[C@]1(O)CC[C@H]2[C@H]3[C@H](CC[C@@]21C)C1=C(CC(=O)CC1)C[C@@H]3C
inactive: C2A | CP191 | CP217 | CP260 | DFO2036 | GB4 | P93_24 | P94_40 | PC26 | TAB165

CC1=C[C@@H](O)CC(C)(C)[C@@H]1/C=C/C(C)=C/C=C/C(C)=C/C=C/C=C(C)/C=C/C=C(C)/C=C/C1=C(C)C[C@H](O)CC1(C)C
inactive: CP191 | DFO2036
active: ICS 5.01 µM

C/C(=C(/CCOC(=O)C(C)C)SS/C(CCOC(=O)C(C)C)=C(\C)N(C=O)Cc1cnc(C)nc1N)N(C=O)Cc1cnc(C)nc1N
inactive: C2A | CP217 | CP260 | ICS | P93_24 | P94_40 | PC26 | TAB165

CC1=C(C/C=C(\C)CCCC(C)CCCC(C)CCCC(C)C)C(=O)c2ccccc2C1=O (stereo not drawn)
inactive: C2A | CP217 | PC26
active: ICS 3.98 µM | P94_40 4.47 µM

C[C@H](CN1c2ccccc2Sc2cccnc21)N(C)C
active: CP260 8.91 µM | DFO2036 11.2 µM | GB4 6.75 µM | P93_24 8.91 µM | TAB165 11.2 µM

CC1=C(c2ccc(NN=C(C#N)C#N)cc2)NNC(=O)C1
inactive: C2A | CP191 | CP217 | ICS | P93_24 | P94_40 | PC26 | TAB165

OCC(O)C(O)C(O)C(O)CO (stereo not drawn)
inactive: C2A | CP191 | CP217 | CP260 | DFO2036 | GB4 | ICS | P93_24 | P94_40 | PC26 | TAB165

CCC(C)C(N)C(=O)O (stereo not drawn)
inactive: C2A | CP191 | CP217 | CP260 | DFO2036 | P93_24 | P94_40 | PC26 | TAB165

CC1OC(OC2C(O)CC(OC3C(O)CC(OC4CCC5(C)C(CCC6C5CCC5(C)C(C7=CC(=O)OC7)CCC65O)C4)OC3C)OC2C)CC(O)C1O (stereo not drawn)
inactive: C2A | CP191 | CP217 | CP260 | P93_24 | P94_40 | TAB165

CC1CN(c2c(F)c(N)c3c(=O)c(C(=O)O)cn(C4CC4)c3c2F)CC(C)N1 (stereo not drawn)
inactive: C2A | CP191 | CP217 | GB4 | ICS | P93_24 | P94_40 | PC26 | TAB165

CCOc1ccccc1O[C@@H](c1ccccc1)[C@@H]1CNCCO1
inactive: [1] | [2] | DFO2036
active: ICS 5.01 µM | P93_24 10 µM | TAB165 10 µM

C/C=C1/NN(CCCN2CCN(c3cccc(Cl)c3)CC2)C(=O)N1CCOc1ccccc1
inactive: C2A | CP217 | CP260 | DFO2036 | P93_24 | P94_40

CCC(=O)OC1C(N(C)C)CC(C)O[C@H]1O[C@H]1[C@H](C)[C@@H](O[C@H]2CC(OC)[C@@H](O)C(C)O2)[C@H](C)C(=O)O[C@@H](CC)[C@](C)(O)[C@@H](O)[C@H](C)C(=O)[C@@H](C)C[C@]1(C)O (stereo partly drawn)
inactive: CP260

C=CCN1CC(C(=O)N(CCCN(C)C)C(=O)NCC)CC2c3cccc4[nH]cc(c34)CC21 (stereo not drawn)
inactive: DFO2036 | PC26
active: GB4 15.1 µM | ICS 12.6 µM

C=C1N[C@]2(C(=O)COC(C)=O)[C@@H](C[C@H]3[C@@H]4CCC5=CC(=O)C=C[C@]5(C)[C@H]4[C@@H](O)C[C@@]32C)O1
inactive: GB4

O=C(NC(CO)C(O)c1ccc([N+](=O)[O-])cc1)C(Cl)Cl (stereo not drawn)
inactive: [3] | PC26

C[C@@H]1CC2[C@@H]3C[C@H](F)C4=CC(=O)C(Cl)=C[C@]4(C)[C@@]3(F)[C@H](O)C[C@]2(C)[C@@]1(O)C(=O)CO (stereo partly drawn)
inactive: CP217

CC[C@H]1OC(=O)[C@H](C)C(=O)[C@H](C)[C@@H](OC2O[C@H](C)C[C@H](N(C)C)[C@@H]2O)[C@@](C)(OC)C[C@@H](C)C(=O)[C@@H](C)C2N(CCCCn3cnc(-c4cccnc4)c3)C(=O)O[C@@]21C (stereo partly drawn)
active: ICS 10 µM
inactive: C2A | DFO2036 | PC26

C=C1CC[C@H](O)C/C1=C/C=C1\CCC[C@]2(C)[C@@H]([C@H](C)CCCC(C)(C)O)CC[C@@H]12
active: ICS 7.94 µM | TAB165 12.6 µM

Oc1cc2cc(CCN3CCN(c4nsc5ccccc45)CC3)c(Cl)cc2[nH]1
active: ICS 6.31 µM
inactive: C2A | CP217 | DFO2036 | P94_40

CCC1OC(=O)C[C@@H](O)[C@H](C)[C@@H](OC2OC(C)CC(N(C)C)C2O)[C@@H](CC=O)C[C@@H](C)C(=O)/C=C/[C@]2(C)OC2C1C (stereo partly drawn)
active: ICS 4.47 µM | P93_24 1.12 µM

Cc1cncc(C(=O)O)[n+]1[O-]
inactive: CP260 | GB4 | ICS | P94_40 | PC26

C=C1CC[C@H](O)C/C1=C/C=C1\CCC[C@]2(C)[C@@H]([C@H](C)CC[C@@H](O)C(C)(C)O)CC[C@@H]12
active: ICS 10 µM | PC26 15.1 µM | TAB165 14.1 µM

C=C1CCC(O)C/C1=C/C=C1\CCC[C@]2(C)[C@@H]([C@H](C)/C=C/[C@H](C)C(C)C)CC[C@@H]12 (stereo partly drawn)
inactive: CP260 | PC26

CC1=C(/C=C/C(C)=C\C=C\C(C)=C\C=C\C=C(C)\C=C\C=C(C)\C=C\C2=C(C)C[C@@H](O)CC2(C)C)C(C)(C)C[C@H](O)C1
active: CP260 10 µM | GB4 13.5 µM | ICS 1.12 µM | P93_24 12.6 µM | TAB165 11.2 µM
inactive: CP191

CCN(CC)CCOCCOC(=O)C(CC)(CC)c1ccccc1 (tested in a mixture with another compound)
active: CP191 10 µM | GB4 8.49 µM

COC(=O)C1[C@@H](OC)C(OC(=O)COc2ccc(OC)cc2)C[C@@H]2CN3CCc4c([nH]c5cc(OC)ccc45)[C@H]3C[C@H]12 (stereo partly drawn)
active: CP217 11.2 µM | ICS 5.01 µM | P93_24 10 µM | TAB165 12.6 µM

Cc1cc(O)c2c(c1)OC1(C)CCC3C(C)(C)CCCC34COC2C14 (stereo not drawn)
active: GB4 15.1 µM | ICS 6.31 µM
inactive: C2A | CP260

C=C1CC2C3C=C(C)C4=CC(=O)CCC4(C)C3CCC2(C)[C@@]1(OC(C)=O)C(C)=O (stereo partly drawn)
inactive: C2A | DFO2036
